The panel holds about 83,000 compounds, 20% with a hit somewhere; the sample as a whole holds those more often.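 Activity criterion: percent growth below 10, measured after cells in 96-well plates were exposed to a single compound concentration for 48 hours.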 Unmarked numbers belong to inactive results. Activity calls are given as the source filed them.
Assays:
Test in all cases: NCI-60 one-dose screen, 48 h (100 = growth as untreated, 0 = no growth, -100 = all killed)
Settings in all cases: 10 µM unless noted
[1] = test system: HCT-15 colon
[2] = test system: HT29 colon
[3] = test system: SNB-75 CNS
[4] = test system: SNB-19 CNS
[5] = test system: U251 CNS
[6] = test system: PC-3 prostate
[7] = test system: SK-MEL-5 melanoma
[8] = test system: UACC-62 melanoma
[9] = test system: LOX IMVI melanoma
[10] = test system: SK-MEL-28 melanoma
[11] = test system: SK-MEL-2 melanoma
[12] = test system: EKVX NSCLC
[13] = test system: SN12C renal
[14] = test system: UO-31 renal
[15] = test system: TK-10 renal
[16] = test system: ACHN renal
[17] = test system: CAKI-1 renal
[18] = test system: A498 renal
[19] = test system: CCRF-CEM leukemia
[20] = test system: MOLT-4 leukemia

SMILES	growth [1]	growth [2]	growth [3]	growth [4]	growth [5]	growth [6]	growth [7]	growth [8]	growth [9]	growth [10]	growth [11]	growth [12]	growth [13]	growth [14]	growth [15]	growth [16]	growth [17]	growth [18]	growth [19]	growth [20]
COc1cccc2nc3n(c12)C(c1c(F)cccc1F)SC3 (centres undefined)	101%	100%	96%	101%	92.5%	80.6%	86%	77.5%	93.1%	112%	86.2%	101%	100%	77.6%	115%	92.7%	106%	103%	89.5%	
Cc1ccc2sc3c(NCCN)nc4ccccc4c3c(=O)c2c1	29%	10.8%	77.2%	81%	49.7%	79.5%	95.6%	99.4%	15.6%	111%	105%	88%	69.3%	50.6%	96.2%	66.4%	42.7%	61.6%	32.8%	
COc1ccc(/C=C(/C#N)n2nnc3cccc(F)c32)cc1	13.2%	1.29% (active)	-43.5% (active)	24.6%	14.3%	27.1%	-7.21% (active)	17.9%	5.5% (active)	48.1%	-10.4% (active)	36.8%	28.9%	26.2%	46.5%	31.5%	22.8%	-7.93% (active)	21.3%	
COc1cccc(-c2nc(-c3ccc(NC(=O)c4ccccc4)cc3)[nH]c2-c2ccnc(Br)c2)c1	-0.905% (active)	10.2%	10.7%	33.6%	30.7%	17.6%	-79.6% (active)	16.4%	-55.8% (active)	37%	29.4%	24.4%	53.8%	3.81% (active)	59.5%	24.8%	20.4%	-28.3% (active)	21.4%	
O=C(O)CCC/C=C\C[C@H]1C=CC(=O)/C1=C/C[C@@H](O)CCc1cccc(C(F)(F)F)c1	-55.8% (active)	-8.89% (active)	72.8%	7.63% (active)	-71.1% (active)	-19.3% (active)	-85.9% (active)	-62.2% (active)	-60.9% (active)	-43.6% (active)	-6.24% (active)	37.9%	-24.7% (active)	-88.4% (active)	11.1%	-70.3% (active)	12.6%	-12% (active)	4.1% (active)	-8.07% (active)
CCCCn1c(=O)c(-c2cc(-c3ccc(Cl)cc3)nc(-c3ccc(Cl)cc3)c2)cc2ccc(Cl)cc21	105%	109%	86.4%	96.1%	101%	94.6%	104%	95.4%	98.1%	106%	123%	105%	98.8%	86.8%	115%	104%	91.6%	102%	100%	100%
c1cc2nc(-c3cn[nH]c3)c3c(c2cc1-c1cn[nH]c1)C1CCC3C1 (centres undefined)	47.2%	81.8%	-1.68% (active)	78.9%	72%	62.3%	60.2%	59.6%	69.1%	73.7%	92.4%	46.3%	66%	40.3%	97.4%	44.9%	28.3%	-6.11% (active)	69%	
CCOC(=O)Nc1ccc(C(=O)/C=C/c2ccccc2)cc1	85.7%	37.4%	116%	81.4%	73.6%	88.6%	92.2%	81.5%	70.5%	101%	105%	105%	87%	51.9%	103%	102%	105%	92.1%	91.6%	78.8%
Fc1cc(-c2nnc3n2NC(=Nc2ccc(Cl)cc2)CS3)c(Cl)cc1Cl	97.3%	93.8%	71.7%	93.6%	94.9%	111%	88.9%	81.4%	86.5%	99%	88.3%	95.2%	108%	65.6%	91.6%	95.2%	94.2%	77.8%	214%	
CCc1ccc(Oc2c(-c3ccc(OCc4ccc(Cl)cc4)cc3O)nn(C)c2C(F)(F)F)cc1	4.91% (active)	-11.1% (active)	-0.904% (active)	18.2%	1.22% (active)	-6.54% (active)	-76.4% (active)	-2.19% (active)	-24.6% (active)	20.1%	-30.7% (active)	9.36% (active)	4.95% (active)	-22.9% (active)	-1.88% (active)	5.42% (active)	3.34% (active)	-22.6% (active)	1.82% (active)	-13.6% (active)
COc1ccc(CNC(=O)[C@H](O)[C@@H](N)Cc2ccccc2)cc1	107%	103%	86%	102%	101%	108%	105%	96.6%	97.6%	107%	123%	99.8%	97.5%	92%	102%	107%	90.7%	90.8%	102%	
c1cc(NCCc2ccncc2)nc(-n2cnc3ccccc32)c1	90.1%	92.7%	112%	99.9%	82.2%	83%	93.7%	91.2%	79.4%	109%	86.8%	102%	90.4%	74.9%	86.9%	65.4%	81.2%	69.3%	99.8%	
COc1cc2cc(Oc3ccc(NC(=O)Nc4cc(C(F)(F)F)cc(C(F)(F)F)c4)cc3)c(C)nc2cc1OCCN1CCOCC1	13.4%	10.9%	36%	23.8%	8.71% (active)	10.5%	-13.1% (active)	45.9%	20.7%	51.2%	32.9%	21.4%	8.87% (active)	20.1%	53.6%	5.89% (active)	15.3%	40.7%	9.65% (active)	
CCOC(=O)c1cn2ncnc(Oc3ccc(NC(=O)NCCN4CCN(C)CC4)c(Cl)c3)c2c1C	39.6%	19.7%	86.3%	87.7%	63.3%	50.5%	47.6%	34%	66.2%	13.3%	91.9%	66.3%	65%	61.7%	97.5%	80%	76.3%	77.9%	44.3%	
COc1cccc2c(=O)c3c(sc12)c(N1CCNCC1)nc1ccccc13	37.3%	0.0883% (active)	79.2%	80%	12.2%	68.3%	95.3%	105%	-29.3% (active)	107%	112%	95.6%	64.3%	47.2%	90.7%	53.1%	45.8%	61.8%	13.8%	
COC1=C(C)C(=O)c2c(c(CCCl)c3n2CCC3O)C1=O (centres undefined)	2.73% (active)	-4.05% (active)	-45.3% (active)	2.57% (active)	-3.61% (active)	-2.49% (active)	-51% (active)	-60.5% (active)	-23.5% (active)	-27.7% (active)	-48.8% (active)	13.6%	6.15% (active)	-60.4% (active)	-35.2% (active)	-3.06% (active)	10.9%	-79.9% (active)	66.3%	74.6%
